Vaccinia Venus: qHTS for Stage-Specific Inhibitors of Vaccinia Orthopoxvirus: Venus Reporter Primary qHTS | 330,000 compounds, 0.46% hits | AID 720580, 2013 | Potency, µM (doses to about 36.5 µM), usual class: inhibitors | Vaccinia virus Venus reporter expression, fluorescence; calls by dose curve; tested in A549 cells; further: nearly all actives have a fitted effect of over 30% in size
LASV entry inh: qHTS for Inhibitors of binding or entry into cells for Lassa Virus | Lassa virus pseudotype entry inhibition, cell reporter | Potency, µM (doses to about 37.9 µM), hits mostly inhibitors | 300,000 compounds, 1.2% hits | AID 540256, 2011; calls by dose curve; tested in HEK293 cells; further: nearly all actives have a fitted effect of over 50% in size
VACV mCherry inh: qHTS for Stage-Specific Inhibitors of Vaccinia Orthopoxvirus: mCherry Reporter Primary qHTS; Vaccinia virus mCherry reporter infection, fluorescence; Potency, µM (series often up to 36.5 µM), actives largely listed as inhibitors; 310,000 compounds, 0.63% hits; AID 720579, 2013; calls by dose curve; tested in A549 cells; further: nearly all actives have a fitted effect of over 35% in size
MARV entry inh: qHTS for inhibitors of binding or entry into cells for Marburg Virus. 300,000 compounds, 1.8% hits. Potency, µM (highest dose often 37.8 µM), actives largely listed as inhibitors. Marburg virus pseudotyped entry inhibition, cell reporter; calls by dose curve; tested in HEK293 cells
HCMV antiviral: qHTS Assay for inhibitors of the human cytomegalovirus (HCMV); 410,000 compounds, 4.5% hits; activity change, negative = inhibition, % at 57.5 µM; HFF cells, HCMV-luciferase reporter, 72 h; hits give low values; in the data active means activity change below about -60%; inconclusive means no clear call, values can overlap the other calls; inactive means above about -39%
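HFF cells seeded 16 h at 37C, treated with compounds, infected with luciferase-reporter HCMV at MOI 1 PFU/cell; luciferase read at 72 h post infection, normalized to buffer-only and Salinomycin controls.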
HCV inh: qHTS Assay for Inhibitors of Hepatitis C Virus (HCV) | Huh7.5.1 HCVcc-Cre infection, luciferase reporter, 44 h | Potency, µM (top dose mostly 41.8 µM), most hits filed as inhibitors | 340,000 compounds, 3.4% hits | AID 651820, 2012; active means well fitted inhibition curve with a large enough effect; inconclusive means small, poorly fitted or top-dose-only effect, or another doubt; inactive means no such curve, though single readings can be large or run the other way
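Seed cells (1,000/well) for 4 h; treat with compound and infect with HCVcc-Cre, moi about 0.5. Incubate 44 h, then detect luciferase activity.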
Numbers stand for hits; [ ] = dose if it differs, or a comment. In the library only some 7.8% were active in any assay of this set; here they are far more common.

How did O=C(COCc1cc(-c2ccc(F)cc2)on1)Nc1cccc(C(F)(F)F)c1 do in these assays?
Vaccinia Venus: inactive; LASV entry inh: inactive; VACV mCherry inh: inactive; MARV entry inh: inactive; HCMV antiviral: inactive

How did COc1ccccc1CNc1ncnc2c1c(-c1ccccc1)cn2-c1cccc(C)c1 do in these assays?
Vaccinia Venus: inactive; LASV entry inh: inactive; VACV mCherry inh: inactive; HCMV antiviral: -60

Results for COc1ccc(/C(O)=C2/C(=O)C(=O)N(CCN(C)C)C2c2ccc(OC)c(OC)c2)c(C)c1 (stereo not given) ?
Vaccinia Venus: inactive; LASV entry inh: inactive; VACV mCherry inh: inactive; MARV entry inh: inactive; HCMV antiviral: -71; HCV inh: inactive

Results for S=C(NCc1ccccc1)N1CCn2cccc2C1c1cccnc1 (stereo not given) ?
Vaccinia Venus: inactive; LASV entry inh: inconclusive; VACV mCherry inh: inactive; MARV entry inh: inconclusive; HCMV antiviral: -71.5; HCV inh: inactive

What do the screens show for `CCOC(=O)c1cnc2c(OC)cccc2c1N1CCN(c2ccccn2)CC1`?
Vaccinia Venus: inactive; LASV entry inh: inconclusive; VACV mCherry inh: inactive; MARV entry inh: 11µM; HCMV antiviral: -69; HCV inh: inconclusive

What do the screens show for `Cc1ccc2sc(N(CCCN(C)C)C(=O)c3ccc(S(=O)(=O)N4CCCCCC4)cc3)nc2c1C`?
Vaccinia Venus: inactive; LASV entry inh: inactive; VACV mCherry inh: inactive; MARV entry inh: inconclusive; HCMV antiviral: inactive; HCV inh: 14µM

Results for CC1CC(C)C(=O)[C@H](C(O)CC2CC(=O)NC(=O)C2)C1 (stereo not given in full) ?
Vaccinia Venus: 0.89µM; VACV mCherry inh: 2µM

How did Cc1ccc(-n2ncc3c(NCCC4=CCCCC4)ncnc32)cc1C do in these assays?
Vaccinia Venus: inactive; LASV entry inh: inconclusive; VACV mCherry inh: inactive; HCMV antiviral: inactive

Results for COc1ccc(OCC(=O)NCC2(N3CCN(C)CC3)CCCCC2)cc1 ?
Vaccinia Venus: inactive; LASV entry inh: inactive; VACV mCherry inh: inactive; MARV entry inh: inactive; HCMV antiviral: inactive

How did COc1cc(OC)cc(-c2cc3nc(C)c(CCC(=O)O)c(C)n3n2)c1 do in these assays?
Vaccinia Venus: inactive; VACV mCherry inh: inactive; MARV entry inh: inactive; HCMV antiviral: -79; HCV inh: inactive

What do the screens show for `CCCCCCCN=CC1=C(O)CC(c2ccccc2)CC1=O` (stereo not given)?
Vaccinia Venus: inactive; LASV entry inh: inactive; VACV mCherry inh: inactive; MARV entry inh: inactive; HCMV antiviral: inactive; HCV inh: inactive

How did O=C(C(=O)c1cc(Br)ccc1O)c1cc(Br)ccc1O do in these assays?
Vaccinia Venus: inconclusive; LASV entry inh: inconclusive; VACV mCherry inh: inconclusive; MARV entry inh: inconclusive; HCMV antiviral: -97.3; HCV inh: inconclusive

What do the screens show for `O=C(c1cnn(-c2ccccc2)c1)c1ccc2ccccc2c1O`?
Vaccinia Venus: inactive; LASV entry inh: inactive; VACV mCherry inh: inactive; MARV entry inh: inactive; HCMV antiviral: inactive; HCV inh: inactive

Results for Cc1ccc(F)cc1S(=O)(=O)NCc1nc(N2CCCC2)c2cccc(C)c2n1 ?
Vaccinia Venus: inactive; VACV mCherry inh: inactive

How did O=C(CCCN1C(=O)/C(=C/c2cccs2)SC1=S)Nc1cccnc1 do in these assays?
Vaccinia Venus: inactive; LASV entry inh: inconclusive; VACV mCherry inh: inactive; MARV entry inh: inconclusive; HCMV antiviral: -98; HCV inh: inconclusive

What do the screens show for `Cn1c(-c2cccc(C(F)(F)F)c2)cc2cnc(Nc3cccc(Oc4ccccc4)c3)cc21`?
HCMV antiviral: inactive

Results for Cn1cnc(S(=O)(=O)N2CCCC(c3cc(C(=O)Nc4ccc(F)c(Cl)c4)no3)C2)c1 (stereo not given) ?
Vaccinia Venus: inactive; VACV mCherry inh: inactive; HCMV antiviral: inactive

Results for CCOCC(=O)Nc1nc2ccc(OCC)cc2s1 ?
LASV entry inh: inconclusive; MARV entry inh: inconclusive; HCMV antiviral: inactive; HCV inh: inactive

Results for O=C(CCCN1C(=O)/C(=C/c2ccccc2Cl)SC1=S)NNC(=O)c1ccccc1 ?
Vaccinia Venus: inconclusive; LASV entry inh: inconclusive; VACV mCherry inh: inconclusive; MARV entry inh: inconclusive; HCMV antiviral: inconclusive; HCV inh: inactive

How did C=CCO[C@@H]1C=C[C@@H](c2ccccc2)O[C@@H]1COC do in these assays?
MARV entry inh: inactive
